The results in this text go back to PubChem BioAssay.

In test [1] the target is Albumin (Bos taurus) (UniProt P02769). Briefly: compounds binding labelled BSA control protein – biochemical, small-molecule microarray, Alexa647 label, 635/667 nm fluorescence, artefact control for SMM control protein annotation, profiling panel (AID 1118).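 Note: score merges 667 nm emission intensity and signal-to-noise per printed compound spot.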 The note with it: BSA-A647 binding, fluorescence 635 nm, higher = more signal.
A short description of test [2]: probe aXIP binding to arrayed compounds – biochemical, NeuroSMM set, 635/667 nm fluorescence, primary screen (AID 1119).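 Note: probe is the protein aXip251-270 applied at 1 µg/mL to compound-printed slides; binding of probe to printed compounds measured as 667 nm fluorescence plus signal to noise.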 The note with it: small-molecule microarray, higher = more signal, called active from +8 up or from −8 down.
A short description of test [3]: probe aNOTCH3 binding on compound microarray – biochemical, small-molecule microarray, 635/667 nm fluorescence, primary screen (AID 1120).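 Note: probe is a biotin-tagged antibody raised against NOTCH3 rather than NOTCH3 protein; score merges spot fluorescence near 667 nm with spot signal to noise.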 The note with it: higher = more signal.
Test [4] can be described thus: probe aNOTCH2 binding on compound microarray – biochemical, small-molecule microarray, 635/667 nm fluorescence, primary screen (AID 1121).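 Note: score merges feature fluorescence read at 667 nm with its signal to noise.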 The settings on record: higher = more signal.
For test [5], the target named is Carbonic anhydrase 2 (Homo sapiens) (UniProt P00918). Nature of the test: compounds binding carbonic anhydrase 2 – biochemical, small-molecule microarray, Alexa647-labelled CAII, profiling panel (AID 1122). The note with it: CAII-A647 binding fluorescence, higher = more signal.
Test [6] is described as follows: COS7 lysate on small-molecule microarray, probe aHis, 635 nm (AID 1123).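 Note: z-score combines 667nm fluorescence intensity with signal-to-noise per printed compound spot.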 The settings on record: COS7 cell lysate, fluorescence, higher = more signal.
Test [7] can be described thus: probe aLAP1 signal on lysate-treated microarray – cell lysate, small-molecule microarray, COS7 lysate, primary screen (AID 1124).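 Note: lysate comes from COS7 cells expressing LAP1 and is applied at 0.3 µg/mL; score merges spot fluorescence near 667 nm with signal-to-noise over triplicate slides.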 The settings on record: probe aLAP1, fluorescence, higher = more signal.
Test [8] concerns Sam68 (KHDRBS1). Briefly: compounds binding KHDRBS1 protein – biochemical, small-molecule microarray, 635 nm fluorescence, primary screen (AID 1125).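 Note: score merges 667 nm channel intensity with signal to noise over triplicate slides.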 The settings on record: higher = more signal.
For test [9], the system named is Chordin-like protein 2 (CHRDL2). Nature of the test: compounds binding chordin-like 2 – biochemical, small-molecule microarray, 635 nm fluorescence, primary screen (AID 1126).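 Note: printed compound slides probed with Chrdl2 protein at 4 µg/mL for 1 h at 4 C; score merges 667 nm emission intensity with signal to noise over three replicate slides.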 The note with it: fluorescence 635 nm, higher = more signal.
The target of test [10] is Concanavalin-A (Canavalia ensiformis) (UniProt P02866). Nature of the test: compounds binding concanavalin A lectin – biochemical, small-molecule microarray, Alexa647 label, 635 nm, artefact control for SMM control protein annotation, primary screen (AID 1127).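 Note: z combines 667 nm emission intensity with signal-to-noise across three replicate slides.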 The note with it: ConA-A647 binding fluorescence, higher = more signal.

Activity calls are given as the source filed them.

Chain of Albumin (Bos taurus) (P02769 whole entry, looked up): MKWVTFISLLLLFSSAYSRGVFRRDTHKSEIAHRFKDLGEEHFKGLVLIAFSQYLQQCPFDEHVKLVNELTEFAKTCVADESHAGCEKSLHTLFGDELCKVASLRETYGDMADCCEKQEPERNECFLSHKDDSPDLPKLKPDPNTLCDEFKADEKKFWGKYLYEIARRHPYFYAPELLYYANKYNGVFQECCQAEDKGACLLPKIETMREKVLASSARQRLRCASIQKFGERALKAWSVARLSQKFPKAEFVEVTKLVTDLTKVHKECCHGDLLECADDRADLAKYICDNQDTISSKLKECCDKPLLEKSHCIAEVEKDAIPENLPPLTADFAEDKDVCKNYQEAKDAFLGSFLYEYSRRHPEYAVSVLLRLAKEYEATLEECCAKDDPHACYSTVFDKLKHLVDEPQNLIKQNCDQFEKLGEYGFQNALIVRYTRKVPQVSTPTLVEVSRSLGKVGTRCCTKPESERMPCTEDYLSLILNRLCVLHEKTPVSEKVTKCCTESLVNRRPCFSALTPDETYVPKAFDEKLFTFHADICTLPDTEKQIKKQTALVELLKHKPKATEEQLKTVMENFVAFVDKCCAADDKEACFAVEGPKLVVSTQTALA
Chain of Concanavalin-A (Canavalia ensiformis) (P02866 whole entry, looked up): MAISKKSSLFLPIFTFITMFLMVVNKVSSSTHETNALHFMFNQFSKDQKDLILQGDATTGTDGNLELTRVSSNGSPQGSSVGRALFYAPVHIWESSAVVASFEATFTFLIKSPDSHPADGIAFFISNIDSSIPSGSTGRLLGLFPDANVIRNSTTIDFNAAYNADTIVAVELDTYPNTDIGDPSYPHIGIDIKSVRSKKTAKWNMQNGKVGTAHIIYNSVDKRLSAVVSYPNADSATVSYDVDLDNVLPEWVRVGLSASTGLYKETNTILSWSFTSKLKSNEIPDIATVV

For the compound `CCCC=C(CCC)[C@@H](NC(=O)c1ccc(C(=O)OC)cc1)c1ccc(C(=O)OC)cc1`, the composite z-score stood at 0.781 in [1]; 0.0847 in [3]; 0.0522 in [4]; 0.203 in test [5]; 2.45 in test [6]; 0.718 in test [7]. The composite z-score in [8] stood at 0.417; in test [9], 0.031; in test [10], 0.251. Further, in [2], the composite Z-score was 0.0466 (inactive).
On to `COC(=O)c1ccc(OC)c(/C=C\CC(OC(=O)c2ccncc2)c2ccccc2)c1` (stereo not given), for which the composite z-score was -0.311 in [1]; -0.0077 in test [3]; -0.168 in test [4]; 0.387 in test [5]; 0.0584 in test [6]; -0.304 in test [7]. Further, the composite z-score is -0.0077 in test [8], 1.37 in test [9] and 0.535 in test [10]. Moreover, the composite Z-score in [2] was 0.63 (inactive).
With `O=C1OCC=C[C@H]2OC34C=CCN(Cn5nnc6ccccc65)C(=O)[C@H]3N(CCO)C(=O)[C@@H]4[C@@H]12` (stereo not given in full), the composite z-score in test [1] is -1.46; in test [3] it was -0.173; in [4] it was -0.171; in test [5], 0.935; in test [6], 0.32; in test [7] it was -0.137. Besides, the results for the composite z-score in test [8], in test [9] and in [10] were 0.184, -1.43 and -0.941, respectively. Also, the composite Z-score in test [2] was -0.358 (inactive).
For `CCOC(=O)C1=CCC(c2ccncc2)N(S(=O)(=O)c2ccc(C)cc2)C1` (stereo not given), the composite z-score in test [1] is 0.924; in test [3], 0.191; in test [4] it was -0.0621; in test [5] it was 0.702; in test [6] it was 2.6; in test [7], 1.05. The composite z-score in test [8] is 1.3; in [9] it was 0.192; in test [10], 0.786. Besides, the composite Z-score in test [2] was 0.525 (inactive).
With `O=C1N(Cc2ccccc2)Cc2ccccc2C[C@@]12COC(c1ccc(OCCCO)cc1)=N2`, the composite z-score in [1] was -0.0983; in test [3], 0.133; in test [4], 0.12; in test [5] it was 0.461; in test [6] it was 2.08; in test [7], 0.4. In addition, the composite z-score worked out at 1.22 in [8], 0.303 in test [9] and 0.864 in [10]. Besides, in [2], the composite Z-score is 0.852 (inactive).
Turning to `C[C@H]1C2[C@H](Cc3ccccc3)NC(=O)[C@]23C(=O)N[C@@H](Cc2ccccc2)C(=O)N2CCC[C@H]2C(=O)NC/C=C/CC/C=C/C3[C@@H]2O[C@]12C` (stereo not given in full), the composite z-score in [1] was 0.688; in test [3] it was 0.073; in test [4] it was -0.159; in test [5], 0.619; in test [6], 0.501; in test [7], 0.472. The composite z-score in test [8] came out at 0.868; in test [9] it was 0.638; in [10], 0.236. For the same compound, the composite Z-score in [2] is -0.571 (inactive).
Turning to `CCCCCCCCCCC(O)C1C=CC2C(=O)N(C)C(=O)C2N1Nc1ccccc1` (stereo not given), the composite z-score was 0.0703 in test [1]; -0.0975 in [3]; -0.271 in test [4]; -0.0594 in [5]; 0.907 in test [6]; 0.478 in test [7]. For the same compound, the composite z-score in test [8] was -1.52; in test [9], -1.84; in [10], -0.834. Also, the composite Z-score in [2] is 0.636 (inactive).
